Results on 40 compounds are retold here after PubChem BioAssay (EPA / NIEHS).

Values joined by “and” are separate entries in the source; they are usually repeats but may differ in a detail not shown here. Identical values can stand only once. Active and inactive are the calls of the source. How the source made its calls: active means hit-call score of the fitted dose curve at least 0.9, where 1 is the maximum; inactive means score below 0.9.

Read-out in this assay: Interleukin-8 (IL8), CXCL8 (gene 3576)
As to the kind of experiment: BSK_LPS_IL8: BioMAP Diversity Plus: LPS Assay for Interleukin-8 (IL8) Biomarker Activity (AID 2283078). The settings on record: primary human HUVEC with PBMC; actives raise or lower the signal. On the procedure: BSK_LPS is a cell-based, multiplexed-readout assay that uses umbilical vein endothelium and peripheral blood mononuclear cells, a human vascular primary cell co-culture, with measurements taken at 24 hours after chemical dosing in a 96-well plate.BSK_LPS_IL8 is an assay component measured in the BSK_LPS assay. It measures IL-8 antibody related to regulation of gene expression using ELISA technology.Data from the assay component BSK_LPS_IL8 was analyzed into 1 assay endpoint. This assay endpoint, BSK_LPS_IL8, was analyzed with bidirectional fitting relative to DMSO as the negative control and baseline of activity. Using a type of binding reporter, gain or loss-of-signal activity can be used to understand changes in the signaling as they relate to the gene CXCL8. Furthermore, this assay endpoint can be referred to as a primary readout, because this assay has produced multiple assay endpoints where this one serves a signaling function. To generalize the intended target to other relatable targets, this assay endpoint is annotated to the cytokine intended target family, where the subfamily is interleukins.
The levels of cell surface (or secreted, indicated by the prefix "s") biomarker endpoints were measured by ELISA. Overt cytotoxicity to cells in confluent adherent cultures (all systems other than the BT system) was assessed by measuring total protein levels using sulforhodamine B (SRB) staining in parallel cultures at the time of biomarker measurements, indicated as SRB endpoints. For proliferation assays for adherent cell types, individual cell types are cultured at sub-confluence and relative cell numbers quantified by SRB staining at time points optimized for each system (48 h: 3C and CASM3C systems; 72 h: BT and HDF3CGF systems; 96 h: SAg system). SRB was performed by staining cells with 0.1% SRB after fixation with 10% TCA and reading wells at 560 nm.Viability and proliferation of PBMC (T cells) was quantified by Alamar Blue reduction for the SAg and BT systems. For PBMC viability (referred to as PBMC Cytotoxicity within the assay endpoint names), cells were plated (75,000/well in a 96-well plate) and then chemical samples added for 1 h before addition of activators, SEB and TSST-1 (20 ng/mL final concentration each). Cells were incubated for 90 h. Then, Alamar Blue (20 uL/well) (Invitrogen, Cat DAL1100) was added for 6 h, and the plates were read with a fluorescence microplate reader at 546/580 nm (excitation/emission). For PBMC proliferation, cells were plated and activated as above but incubated for only 16 h prior to addition of Alamar Blue. Plates were read after 6 h.
As for `N#CSCSc1nc2ccccc2s1`, the half-maximal activity concentration (AC50) is 5.09 µM (active) and 9.38 µM (active).

As to `CCN(CC)C(=O)c1cccc(C)c1`, the outcome was inactive.

On to `CCOC(=O)[C@H](C)Oc1ccc(Oc2nc3ccc(Cl)cc3o2)cc1`, for which the result was inactive.

`CC1(C)C(C=C(Cl)Cl)C1C(=O)OCc1cccc(Oc2ccccc2)c1` (stereo not given): the AC50 is 10 µM (active).

For `c1ccc(Nc2ccccc2)cc1`, the outcome was inactive.

On to `CCCOC(=O)c1ccc(C(=O)OCCC)nc1`, for which the outcome was inactive.

With `CCN(Cc1c(F)cccc1Cl)c1c([N+](=O)[O-])cc(C(F)(F)F)cc1[N+](=O)[O-]`, the AC50 is 13.6 µM (active).

On to `COC(=O)c1c(Cl)nn(C)c1S(=O)(=O)NC(=O)Nc1nc(OC)cc(OC)n1`, for which the outcome was inactive.

For `CCOC(=O)COc1cc(-n2ncc(C(F)(F)F)c(C)c2=O)c(F)cc1Cl`, the result was inactive.

In the case of `C[C@]12C[C@H](O)[C@H]3[C@@H](CCC4=CC(=O)CC[C@@]43C)[C@@H]1CC[C@@H]2C(=O)CO`, the result was inactive.

As for `CN(C)C(=O)Nc1ccc(Cl)c(Cl)c1`, the outcome was inactive.

Turning to `COC(=O)c1ccccc1C(=O)O`, the result was inactive.

In the case of `COc1nc(C)nc(NC(=O)NS(=O)(=O)c2ccccc2OCCCl)n1`, the outcome was inactive.

Regarding `COC(=O)c1ccccc1S(=O)(=O)NC(=O)Nc1nc(OC(F)F)cc(OC(F)F)n1`, the outcome was inactive.

In the case of `CCCN(CCC)c1c([N+](=O)[O-])cc(C(F)(F)F)c(N)c1[N+](=O)[O-]`, the outcome was inactive.

For the compound `Oc1ccc(C(c2ccc(O)cc2)C(Cl)(Cl)Cl)cc1`, the half-maximal activity concentration (AC50) is 14.9 µM (active).

`COCCO`: the result was inactive.

As for `S=C(S)NCCNC(=S)S.[Mn+2].[S-]C([S-])=NCCN=C([S-])[S-].[Zn+2]`, the result was inactive.

With `CCCCOC(=O)[C@@H](C)Oc1ccc(Oc2ccc(C(F)(F)F)cn2)cc1`, the outcome was inactive.

For `C#C[C@]1(O)CC[C@H]2[C@@H]3CCC4=CC(=O)CC[C@@H]4[C@H]3CC[C@@]21CC`, the outcome was inactive.

As for `O=C(c1ccccc1)C1CCCCC1`, the result was inactive.

On to `CCCCCCC(C)OC(=O)COc1nc(F)c(Cl)c(N)c1Cl` (stereo not given), for which the concentration at half-maximal activity (AC50) was 36.8 µM (active).

As for `C=CCOC(Cn1ccnc1)c1ccc(Cl)cc1Cl` (stereo not given), the result was inactive.

On to `c1ccc2[nH]c(-c3cscn3)nc2c1`, for which the outcome was inactive.

As to `COC(=O)c1ccc(I)cc1S(=O)(=O)NC(=O)Nc1nc(C)nc(OC)n1`, the outcome was inactive.

For the compound `CCOC(=O)NCCOc1ccc(Oc2ccccc2)cc1`, the result was inactive.

As for `S=C([S-])NCCNC(=S)[S-].[Mn+2]`, the outcome was inactive.

With `O=C(O)c1ccccc1`, the result was inactive.

For `CC(=O)[C@H]1CC[C@H]2[C@@H]3CCC4=CC(=O)CC[C@]4(C)[C@H]3CC[C@]12C`, the AC50 was 20 µM (active).

As for `CCC(C)OC(=O)N1CCCCC1CCO` (stereo not given), the outcome was inactive.

As for `C[C@]12CC[C@@H]3c4ccc(O)cc4C[C@@H](CCCCCCCCCS(=O)CCCC(F)(F)C(F)(F)F)[C@H]3[C@@H]1CC[C@@H]2O` (stereo not given in full), the outcome was inactive.

Take `CCCCC(CC)COC(=O)c1ccccc1C(=O)O` (stereo not given): the result was inactive.

In the case of `CCCN(CCC)C(=O)SCC`, the outcome was inactive.

Take `CC(C)(C)[C@@H](O)[C@@H](Cc1ccc(Cl)cc1)n1cncn1`: the result was inactive.

Consider `CCCCCOC(=O)COc1cc(N2C(=O)C3=C(CCCC3)C2=O)c(F)cc1Cl`, for which the AC50 is 20 µM (active).

Turning to `Cc1nn(C)c(Oc2ccccc2)c1C=NOCc1ccc(C(=O)OC(C)(C)C)cc1`, the AC50 is 8.08 µM (active).

`CCSC(=O)N(CC(C)C)CC(C)C`: the result was inactive.

Turning to `O=C(O)C1(C(=O)Nc2ccc(Cl)cc2Cl)CC1`, the outcome was inactive.

As to `CSC(=O)c1cccc2nnsc12`, the result was inactive.

For the compound `CCOC(=O)C(C)Oc1ccc(Oc2cnc3cc(Cl)ccc3n2)cc1` (stereo not given), the result was inactive.

The term AC50 denotes the midpoint of the concentration-response curve, whichever way the signal moves.
